GPR7 antag: GPR7 receptor antagonists, primary screen, cell-based, fluorescence, single concentration; Neuropeptides B/W receptor type 1 (Homo sapiens), P48145; GPR7-expressing cells, fluorescence antagonist assay; inhibition, % at 4.4 µM; actives 1.1% (n = 290,000); AID 1861, 2009; in the data active = inhibition above about 16%, passing the limit was not always enough;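 note: cells stimulated with the agonist NPW; 0% = agonist with vehicle and 100% = vehicle without agonist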
CHT block: inhibitors of human choline transporter CHT. High affinity choline transporter 1 (Homo sapiens), Q9GZV3. CHT-expressing cells, membrane potential dye, choline response; hits give low values. B-score at 10 µM. actives 0.86% (n = 310,000). AID 488975, 2010;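 active = B-score over 3 SD under the library average, and starting fluorescence ratio not unusually high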;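 note: choline stimulus applied at its EC90 after an EC20 pre-addition; B-score computed on integrated fluorescence ratio after choline addition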
CHT PAM: CHT positive allosteric modulators, primary screen, cell-based, membrane potential dye, choline EC20. actives 0.49% (n = 310,000). CHT-expressing cells; hits give high values; LV-AA mutant CHT in HEK293 cells. High affinity choline transporter 1 (Homo sapiens), Q9GZV3. B-score at 10 µM;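 active = initial fluorescence not abnormally high and integrated response B-score, plate-corrected, over 3 SD above library mean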
TMEM16A act: TMEM16A chloride channel activators or potentiators, primary screen, cell-based, HTS. HEK293 TMEM16A/YFP-H148Q/I152L, iodide quench fluorescence; hits give low values. AID 623877, 2012. B-score at 10 µM. actives 0.3% (n = 340,000). Anoctamin-1 (Mus musculus), Q8BHY3;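 active = fluorescence-ratio B-score plate-corrected deviation score at least 3 library SD below zero, with starting fluorescence score within 5 deviations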;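 note: channel opened by trigger with iodide after compound preincubation; score built on the fluorescence ratio of max minus min over baseline; more negative score means more quench and so TMEM16A activation or potentiation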
Target sequence (Q8BHY3 whole entry, looked up): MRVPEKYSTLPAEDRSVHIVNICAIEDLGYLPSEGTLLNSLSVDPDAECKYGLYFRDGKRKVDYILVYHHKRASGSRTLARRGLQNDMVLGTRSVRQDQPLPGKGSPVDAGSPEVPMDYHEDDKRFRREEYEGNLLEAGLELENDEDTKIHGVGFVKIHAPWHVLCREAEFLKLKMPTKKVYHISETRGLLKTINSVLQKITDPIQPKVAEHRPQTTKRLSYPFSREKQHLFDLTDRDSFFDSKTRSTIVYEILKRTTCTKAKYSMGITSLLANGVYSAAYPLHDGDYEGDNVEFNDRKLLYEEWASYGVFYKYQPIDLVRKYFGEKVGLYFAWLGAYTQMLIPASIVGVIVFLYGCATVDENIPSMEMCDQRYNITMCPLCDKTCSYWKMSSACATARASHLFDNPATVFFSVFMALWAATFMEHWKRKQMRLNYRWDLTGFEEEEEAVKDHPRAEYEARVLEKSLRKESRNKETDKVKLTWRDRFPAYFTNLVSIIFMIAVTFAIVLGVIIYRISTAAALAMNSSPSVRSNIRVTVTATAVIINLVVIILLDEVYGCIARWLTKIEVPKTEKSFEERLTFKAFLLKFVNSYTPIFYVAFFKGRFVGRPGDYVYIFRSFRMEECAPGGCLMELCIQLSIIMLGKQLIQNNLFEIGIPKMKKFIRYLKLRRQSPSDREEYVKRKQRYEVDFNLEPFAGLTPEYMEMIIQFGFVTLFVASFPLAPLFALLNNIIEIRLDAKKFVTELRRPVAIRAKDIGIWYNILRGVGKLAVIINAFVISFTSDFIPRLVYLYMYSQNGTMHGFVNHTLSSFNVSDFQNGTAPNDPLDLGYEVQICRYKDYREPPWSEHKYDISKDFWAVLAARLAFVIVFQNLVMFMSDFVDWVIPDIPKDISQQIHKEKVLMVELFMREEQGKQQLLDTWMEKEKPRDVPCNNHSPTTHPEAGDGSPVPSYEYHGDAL
Kir21 block: inhibitors of mouse Kir2.1 inward-rectifier potassium channel; Inward rectifier potassium channel 2 (Mus musculus), P35561; HEK293-Kir2.1, FluxOR thallium flux fluorescence; hits give low values; B-score at 10 µM; actives 0.85% (n = 310,000);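 active = fluorescence ratio B-score at or below minus 3 SD of library scores, with starting-brightness B-score within 2 SD, cut at about -4.2 in these data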;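 note: channel flux triggered by added potassium and thallium sulfate stimulus; B-score of peak minus minimum fluorescence over baseline after thallium stimulus; more negative B-score means stronger Kir2.1 block with less thallium influx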
TMEM16A inh: TMEM16A chloride channel inhibitors, primary screen, cell-based, HTS; AID 588511, 2011; normalized B-score (activity score, 25-100; higher = stronger inhibition) at 10 µM; HEK293 TMEM16A/YFP iodide influx fluorescence, ionomycin; actives 1.2% (n = 310,000); Anoctamin-1 (Mus musculus), Q8BHY3;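 active = ratio plate-corrected score three or more library SD toward inhibition, starting fluorescence score within five deviations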;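 note: score derived from kinetic fluorescence span divided by baseline fluorescence per well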
GPR7 antag conf: GPR7 receptor antagonists, confirmation, cell-based, fluorescence, single concentration; GPR7-expressing cells, calcium fluorescence antagonist mode; actives 52% (n = 2,400); shares compounds with GPR7 antag; inhibition, % at 4.4 µM; in the data active = inhibition above about 24%;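 note: stimulated with the GPR7 agonist NPW; 0% = agonist plus vehicle and 100% = vehicle alone without agonist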
MCHR1 antagonist: MCHR1 antagonists in cells, counter-screen for GPR7 antagonist project, cell-based, fluorescence, human. shares compounds with GPR7 antag. MCHR1-expressing cells, fluorescence antagonist assay. inhibition, % at 4.4 µM. actives 62% (n = 2,400). AID 2148, 2009; in the data active = inhibition above about 22%;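 note: 0% = vehicle with agonist and 100% = vehicle without agonist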
The depositor's hits bear a star. Only some compounds are listed: those with a hit (about 3.7% of all), similar ones and a draw of the others.

`CSc1ccc(C(=O)C2CCCN(C(=O)Cc3nonc3C)C2)cc1` (stereo not given) gave GPR7 antag 11, CHT block inactive, CHT PAM inactive, TMEM16A act inactive, Kir21 block -0.33 and TMEM16A inh inactive.
`CCOC(=O)Nc1ccc2c(c1)N(C(=O)CCN(C)C)c1ccccc1CC2` gave GPR7 antag 1, CHT block inactive, CHT PAM inactive, TMEM16A act inactive, Kir21 block -1.6 and TMEM16A inh inactive.
For O=C(Oc1ccc(Cl)c2cccnc12)N1CCCCC1 the results were GPR7 antag -1, CHT block inactive, CHT PAM inactive, TMEM16A act inactive, Kir21 block 1.7 and TMEM16A inh inactive.
Screening O=C(CSc1ccc(-c2ccncc2)nn1)N1CCN(c2ccccc2)CC1 returned GPR7 antag -14, CHT block inactive, CHT PAM inactive, TMEM16A act inactive, Kir21 block 0.54 and TMEM16A inh inactive.
`CCn1c(=O)c(=O)[nH]c2cc(C(=O)NC3CCCc4ccccc43)ccc21` (stereo not given) gave GPR7 antag 23*, CHT block inactive, CHT PAM inactive, TMEM16A act inactive, Kir21 block 2.8, TMEM16A inh inactive, GPR7 antag conf 3 and MCHR1 antagonist 5.
`OC1(CNCc2cn[nH]c2-c2cc3ccccc3o2)CCCCC1` gave GPR7 antag 6, CHT block inactive, CHT PAM inactive, TMEM16A act inactive, Kir21 block -1.1 and TMEM16A inh inactive.
For Cc1nnn(-c2nonc2N)c1C(=O)NNC(=O)c1ccc(Cl)c(Cl)c1 the results were GPR7 antag -2, CHT block inactive, CHT PAM inactive, TMEM16A act inactive, Kir21 block -0.05 and TMEM16A inh inactive.
For O=C(O)CC1NCCc2ccccc21 (stereo not given) the results were GPR7 antag -9, CHT block inactive, CHT PAM inactive, TMEM16A act inactive, Kir21 block 0.89 and TMEM16A inh inactive.
For CCc1cccc(CC)c1NC(=O)Cn1c(-c2ccc(F)cc2)noc1=O the results were GPR7 antag 27*, CHT block inactive, CHT PAM inactive, TMEM16A act inactive, Kir21 block 0.35, TMEM16A inh inactive, GPR7 antag conf 16 and MCHR1 antagonist 18.
NC(=O)C1CCCN(C(=O)CN2C(=O)NC(c3ccccc3)(c3ccccc3)C2=O)C1 (stereo not given) was read as TMEM16A act inactive.
`O=C(CN1CCN(CC(=O)Nc2ccccc2Cl)CC1)Nc1ccc(F)c(F)c1` gave GPR7 antag 48*, CHT block inactive, CHT PAM inactive, TMEM16A act inactive, Kir21 block -0.45, TMEM16A inh inactive, GPR7 antag conf 42* and MCHR1 antagonist 61*.
Screening O=C(NC(=O)c1cnccc1C(F)(F)F)Nc1ccccc1 returned GPR7 antag -17, CHT block inactive, CHT PAM inactive, TMEM16A act inactive, Kir21 block 2.5 and TMEM16A inh inactive.
Screening O=C(Nc1ccccc1Cl)Oc1ccc(-c2ccccc2)cc1 returned GPR7 antag 3, CHT block inactive, CHT PAM inactive, TMEM16A act inactive, Kir21 block 1.3 and TMEM16A inh inactive.
`COc1ccccc1NC(=O)C(C)NC(c1ccccc1)c1ccccc1` (stereo not given) gave GPR7 antag -4, CHT block inactive, CHT PAM inactive, TMEM16A act inactive, Kir21 block -0.06 and TMEM16A inh inactive.
Cn1nnnc1SCCNCC#Cc1ccccc1 was read as GPR7 antag 26*, CHT block inactive, CHT PAM inactive, TMEM16A act inactive, Kir21 block 0.11, TMEM16A inh inactive, GPR7 antag conf 8 and MCHR1 antagonist 4.
Screening Cc1cccc2sc(N(CCCN(C)C)C(=O)c3ccc4ncsc4c3)nc12 returned GPR7 antag 26*, CHT block inactive, CHT PAM inactive, TMEM16A act inactive, Kir21 block -3.8, TMEM16A inh inactive, GPR7 antag conf 39* and MCHR1 antagonist 29*.
CCOC(=O)c1sc(NC(=O)Nc2ccc(Cl)cc2)cc1C was read as GPR7 antag 35*, CHT block inactive, CHT PAM inactive, TMEM16A act inactive, Kir21 block 0.91, TMEM16A inh inactive, GPR7 antag conf 63* and MCHR1 antagonist 72*.
S=c1[nH]nc(-c2cc(-c3ccccc3)n[nH]2)n1/N=C/c1ccccc1 was read as GPR7 antag -13, CHT block inactive, CHT PAM inactive, TMEM16A act inactive, Kir21 block 0.01 and TMEM16A inh inactive.
`O=C(CN1CCCCCC1)Nc1ccccc1Oc1ccccc1` gave GPR7 antag -19, CHT block inactive, CHT PAM inactive, TMEM16A act inactive, Kir21 block -1.7 and TMEM16A inh inactive.
For NS(=O)(=O)c1cc(C(=O)OCC(=O)c2ccccc2)c(Cl)cc1Cl the results were GPR7 antag 22*, CHT block inactive, CHT PAM inactive, TMEM16A act inactive, Kir21 block -0.04, TMEM16A inh inactive, GPR7 antag conf 18 and MCHR1 antagonist 0.
For CC(C(=O)NCCCc1ccccc1)c1ccc([N+](=O)[O-])cc1 (stereo not given) the results were GPR7 antag 22*, CHT block inactive, CHT PAM inactive, TMEM16A act inactive, Kir21 block -4.4*, TMEM16A inh inactive, GPR7 antag conf 33* and MCHR1 antagonist 58*.
For CCOC(=O)N/N=C/c1cn(CCCOc2ccccc2)c2ccccc12 the results were GPR7 antag 27*, CHT block inactive, CHT PAM inactive, TMEM16A act inactive, Kir21 block 0.74, TMEM16A inh inactive, GPR7 antag conf 9 and MCHR1 antagonist 44*.

From PubChem
